A selection: hits, their analogues and other compounds. The true share with any hit is near 0.78%.
APE1 inh – qHTS Assay for Inhibitors of the Human Apurinic/apyrimidinic Endonuclease 1 (APE1); DNA repair nuclease/redox regulator APEX1 (Homo sapiens), P27695; AID 2517, 2012; Potency, µM (doses to about 65.8 µM), for inactives: at the highest dose activity change, negative = inhibition, usual class: inhibitors; hit rate 0.35% among 350,000; recombinant APE1, TAMRA/BHQ-2 abasic DNA cleavage fluorescence;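 note: plate controls were vehicle for no effect and reference inhibitor for full effect; nearly all actives have a fitted effect of over 55% in size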
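Incision of a quenched TAMRA/BHQ-2 THF abasic-site duplex (50 nM) by 0.75 nM APE1, after 15 min compound preincubation, measured as fluorescence increase over three 60 s reads. Values normalized to buffer, DMSO and NSC13755 control wells.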
RECQ1 helicase – qHTS Assay for Inhibitors of RecQ-Like Dna Helicase 1 (RECQ1); ATP-dependent DNA helicase Q1 (Homo sapiens), P46063; RECQ1 DNA unwinding, red fluorescence kinetic read; Potency, µM (series often up to 57.3 µM), for inactives: at the top dose activity, negative = inhibition, most hits filed as inhibitors; hit rate 0.54% among 240,000; AID 2549, 2010;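 note: plate controls were vehicle for no effect and no enzyme for full effect; nearly all actives have a fitted effect of over 30% in size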
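RECQ1T1 50 nM; forked duplex (20 bp + 30-nt ss tails) 200 nM, ATP 2 mM final; pH 8.0, 2 mM MgCl2, 2.5 ug/ml poly(dI-dC); 15 min compound preincubation; discontinuous kinetic read over 2 h at RT.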
L3MBTL1 block – qHTS Assay for the Inhibitors of L3MBTL1; hit rate 0.66% among 230,000; AlphaScreen L3MBTL1–H3K9me1 peptide binding; Lethal(3)malignant brain tumor-like protein 1 (Homo sapiens), Q9Y468; AID 485360, 2010; Potency, µM (doses to about 57.1 µM), for inactives: at the highest dose activity, negative = inhibition, usual class: inhibitors; note: nearly all actives have a fitted effect of over 60% in size
Target sequence (Q9Y468 whole entry, looked up): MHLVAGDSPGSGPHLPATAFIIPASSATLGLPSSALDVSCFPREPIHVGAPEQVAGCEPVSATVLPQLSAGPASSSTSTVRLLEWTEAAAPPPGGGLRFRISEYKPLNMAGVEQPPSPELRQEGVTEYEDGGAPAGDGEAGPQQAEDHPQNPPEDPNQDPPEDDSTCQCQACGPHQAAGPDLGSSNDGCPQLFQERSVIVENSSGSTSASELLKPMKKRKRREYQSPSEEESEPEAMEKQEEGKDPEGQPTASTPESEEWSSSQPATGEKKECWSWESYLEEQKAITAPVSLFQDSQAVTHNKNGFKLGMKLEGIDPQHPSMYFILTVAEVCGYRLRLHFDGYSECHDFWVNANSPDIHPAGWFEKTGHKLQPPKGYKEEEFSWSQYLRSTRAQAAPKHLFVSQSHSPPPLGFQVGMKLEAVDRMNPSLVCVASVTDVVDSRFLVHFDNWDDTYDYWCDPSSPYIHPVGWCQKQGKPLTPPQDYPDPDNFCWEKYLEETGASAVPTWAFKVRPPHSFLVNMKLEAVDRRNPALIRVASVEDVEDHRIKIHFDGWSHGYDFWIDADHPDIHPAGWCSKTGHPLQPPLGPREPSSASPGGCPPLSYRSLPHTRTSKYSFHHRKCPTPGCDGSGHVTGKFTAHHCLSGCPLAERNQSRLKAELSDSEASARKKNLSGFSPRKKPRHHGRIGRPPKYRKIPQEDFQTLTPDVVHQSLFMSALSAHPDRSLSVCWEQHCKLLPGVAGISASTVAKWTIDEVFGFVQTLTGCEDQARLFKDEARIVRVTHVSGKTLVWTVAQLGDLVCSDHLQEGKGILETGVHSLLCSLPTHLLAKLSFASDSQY
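L3MBTL1 50 nM + b-AHA-H3(1-15)K9me1 75 nM, 30 min RT; compound added, 30 min RT; streptavidin donor/Ni-chelate acceptor beads 10 ug/mL each final, 30 min RT dark; AlphaScreen read.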
BLM inh-1 – qHTS Assay for Inhibitors of Bloom's syndrome helicase (BLM); hit rate 0.2% among 350,000; Potency, µM (doses to about 56.1 µM), for inactives: at the highest dose activity change, negative = inhibition, most hits filed as inhibitors; RecQ-like DNA helicase BLM (Homo sapiens), P54132; recombinant BLM DNA unwinding, fluorescence dequenching;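 note: plate controls were vehicle for no effect and no enzyme for full effect; nearly all actives have a fitted effect of over 35% in size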
BLM inh-2 – qHTS Confirmation Assay for Inhibitors of Bloom's syndrome helicase (BLM) | shares compounds with BLM inh-1 | BLM DNA unwinding, fluorescence quenching, biochemical | Potency, µM, inactives show max response, negative = inhibition, most hits filed as inhibitors | hit rate 40% among 220;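 note: strand separation dequenches TAMRA so unwinding raises red fluorescence; series mostly up to about 69 µM; nearly all actives have a fitted effect of over 45% in size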
* marks the source's active call; other numbers are inactive results; i = inactive; ? = inconclusive; . = no result given; ! = repeats disagree; [ ] = dose if it differs, or a comment. Calls come from the whole dose curve; as a rule, active = well fitted curve in the direction sought with a large enough effect; inconclusive = small, poorly fitted or top-dose-only effect, or another doubt; inactive = no such curve, though single readings can be large; an effect the other way counts as inactive or inconclusive. Unless noted, % is set by controls: 0 for no effect and ±100 for the full control effect; potency is the fitted concentration of half-maximal effect.

SMILES	APE1 inh	RECQ1 helicase	L3MBTL1 block	BLM inh-1	BLM inh-2
COc1ccc(Cc2nc3ccccc3n2CC(=O)N/N=C/c2ccc(C)cc2O)cc1OC	-4.4%	8.5%	-14.7%	10µM*	?
CC(C)N(C(=O)Nc1ccc2nsnc2c1)C(C)C	3.7%	i	-75.8%	5.62µM*	?
O=C1C=C(NCCN2CCOCC2)C(=O)c2cnccc21	1.4%	-0.5%	?	25.1µM*	?
c1cncc(CNc2nc(-c3ccoc3)nc3ccccc23)c1	0.4%	-19.8%	.	-13.8%	.
O=C1/C(=C/c2cccc([N+](=O)[O-])c2)Oc2cc(O)ccc21	-16.8%	.	.	-4.2%	.
Nc1ccc2c(c1)C(=O)C(=O)c1ccccc1-2	3.5%	2.5%	.	?	.
CCCc1cc(=O)[nH]c(SCC(=O)Nc2ccc3c(c2)CCC3)n1	-0.6%	-8.4%	5.2%	0.0%	.
CCOc1ccc(CCNC(=O)c2nc(-c3cccc(F)c3)n3c2CCCCC3)cc1OCC	.	.	.	0.159µM*	-7.5%
CC(C)c1nn2c(=O)cc(COC(=O)c3ccc(NC(=O)c4ccccc4Cl)cc3)nc2s1	.	.	.	-8.2%	.
CCCCCC/C=N/Nc1nnc(Cc2ccc(OC)c(OC)c2)c(=O)[nH]1	27.6%	.	.	-3.2%	.
Oc1ccc(NCc2ccccc2OCc2ccccc2F)cc1	?	-10.0%	?	28.2µM*!	?
COc1cccc(C2=Nn3c(nnc3-c3cccc(OC)c3OC)SC2)c1	-1.4%	-5.6%	.	-1.6%	.
CCOc1cccc(CNc2ccc(O)cc2)c1OCc1ccc(Cl)cc1	-11.0%	-9.4%	?	28.2µM*	-11.0%
O=C(CCl)Nc1ccccc1Sc1ccccc1	0.1%	-0.1%	.	8.91µM*	12.9µM*
COC(=O)c1cn(C)c2ccc(S(=O)(=O)N3CCOCC3)cc2c1=O	0.2%	-2.0%	2.9%	0.3%	.
CC(C)(C)n1ncc2c(=O)n(Cc3cccc(OC(F)F)c3)cnc21	-7.9%	.	.	.	.
O=C(COC(=O)C1CC(=O)N(Cc2ccco2)C1)c1ccc(OC(=O)c2ccco2)cc1 (configuration not stated)	-0.6%	-0.8%	17.8µM*	15.8µM*	?
O=C(C1CCC1)N1CCc2cc(S(=O)(=O)NC3CCCC3)ccc21	10.0%	-6.1%	1.2%	-4.4%	.
COc1cc(-c2nc3ccc(N4CCN(C)CC4)cc3[nH]2)cc(OC)c1OC	-10.5%	-14.0%	-11.8%	20µM*	?
CO[C@H]1COC(=O)C/C=C\[C@H](C)[C@@H](OC)COC(=O)[C@H](C)COC(=O)C/C=C\[C@@H]1C	?	20.4%[11.5 µM]	.	-0.7%[12.4 µM]	.
C[C@](N)(Cc1ccc(O)cc1)C(=O)O	13.1%	-2.8%	.	1.2%	.
CCOc1ccc2nc3cc(NCc4ccc(OC)cc4)ccc3c(N)c2c1	-22.2%	.	.	14.1µM*	7.25µM*
COc1cccc(OCCOc2ccc(/C=C3\C(=N)N4N=C(S(C)(=O)=O)SC4=NC3=O)cc2OC)c1	-73.9%	.	.	-14.9%	.
COc1ccc(-c2ccc(CCC(=O)O)n2NC(=O)c2cccs2)cc1	-5.8%	-0.2%	19.6%[11.4 µM]	-1.9%	.
O=C(/C=C/c1ccc(F)cc1)c1cc(Br)ccc1O	-0.9%	-1.6%	51.3%	-0.1%	.
SMILES	APE1 inh	RECQ1 helicase	L3MBTL1 block	BLM inh-1	BLM inh-2
O=c1cc2nc(-c3ccccc3F)nc(SCc3ccc(Br)cc3)n2[nH]1	.	.	.	-14.9%	.
COc1ccc2c(c1)C(=NNC(=O)c1ccccn1)c1cc(OC)ccc1-2	11.3%	-4.9%	2.0%	10µM*	28.9µM*
O=C(O)c1cccc(N/N=C/c2ccc(OC(F)(F)F)cc2)c1	34.8%	.	.	0.7%	.
COc1ccc(CCNC(=O)c2cc(Nc3cc(C)cc(C)c3)nc3ccccc23)cc1OC	.	.	.	-6.0%	.
O=c1oc(-c2ccccc2)nc2sc3c(c12)CCC3	1.2%	2.4%	12.6µM*	14.1µM*	?
CCN(CC)c1ccc(NS(=O)(=O)c2cc3[nH]c(=O)c(=O)[nH]c3cc2C)c(C)c1	.	.	.	-4.1%	.
CCOC(=O)c1sc2nc3c(SCC(=O)O)cc(C(=O)c4ccccc4O)cn3c(=O)c2c1C	?	-12.3%	?	-16.1%	.
COC(=O)c1c(NC(=O)COC(=O)c2ccc(NC(=O)CC#N)cc2)sc2c1CCCCC2	14.2%	i	?	31.6µM*	?
Cc1nc(-c2ccc(C(=O)Nc3cc(S(N)(=O)=O)ccc3C)cc2)cs1	28.8%	.	-7.3%	7.08µM*	6.46µM*
O=C(CSc1nc(O)cc(=O)[nH]1)Nc1ccc2c(c1)CCC2	16.3%	-12.9%	-2.8%	22.4µM*	3.4%
COc1cc(-c2oc3ccc(C)cc3c(=O)c2O)cc(OC)c1OC	.	.	.	-7.2%	.
COc1ccc(NC(=O)C23CC4CC(C2)CC(c2ccc(C)cc2)(C4)C3)cc1	4.4%	-0.4%	3.0%	-7.2%	.
CN(C)c1ccc(-c2nc(NCc3cccnc3)c3ccccc3n2)cc1	-1.6%	?	.	15.8µM*	22.9µM*
O=C(Nc1cccc(-c2nc3cccnc3s2)c1)C1c2ccccc2Oc2ccccc21	?	-29.4%	-3.4%	10µM*	12.9µM*
CCOc1ccc(CNC(=O)c2ccc(NC(=O)N3CCCCc4ccccc43)cc2)cc1OC	.	.	.	-2.5%	.
COC(=O)c1ccc(CSc2nc3scc(-c4cccs4)c3c(=O)[nH]2)o1	-7.8%	-26.2%	?	25.1µM*	?
CC[C@H](C)[C@H](NC(=O)[C@H](CCC(=O)O)NC(=O)[C@H](CO)NC(=O)[C@@H](NC(=O)[C@H](C)N)C(C)C)C(=O)N[C@@H](CCC(N)=O)C(=O)N[C@@H](CC(C)C)C(=O)N[C@@H](CCSC)C(=O)N[C@@H](Cc1cnc[nH]1)C(=O)N[C@@H](CC(N)=O)C(=O)N[C@@H](CC(C)C)C(=O)NCC(=O)N[C@@H](CCCCN)C(=O)N[C@@H](Cc1cnc[nH]1)C(=O)N[C@@H](CC(C)C)C(=O)N[C@@H](C)C(=O)N[C@@H](CO)C(=O)N[C@H](C(=O)N[C@@H](CCC(=O)O)C(=O)N[C@@H](CCCNC(=N)N)C(=O)N[C@@H](CCSC)C(=O)N[C@@H](CCC(N)=O)C(=O)N[C@@H](Cc1c[nH]c2ccccc12)C(=O)N[C@@H](CC(C)C)C(=O)N[C@@H](CCCNC(=N)N)C(=O)N[C@@H](CCCCN)C(=O)N[C@@H](CCCCN)C(=O)N[C@@H](CC(C)C)C(=O)N[C@@H](CCC(N)=O)C(=O)N[C@@H](CC(=O)O)C(=O)N[C@H](C(=O)N[C@@H](Cc1cnc[nH]1)C(=O)N[C@@H](CC(N)=O)C(=O)N[C@@H](Cc1ccccc1)C(=O)O)C(C)C)C(C)C	1.6%	-13.1%	.	-11.4%	.
S=C(Nc1ccc2nsnc2c1)NC1CCCCC1	-7.5%	i	6.9%	12.6µM*	-10.7%
CCSc1ccc(-c2ccco2)nn1	-0.1%	-22.1%	.	10µM*	?
CCCCn1c(=O)[nH]c2nc3cc(N)ccc3nc2c1=O	13.2%	-8.5%	-5.3%	5.62µM*	?
CC(C)=CCOc1ccc(/C=C/C(=O)c2ccc(OCC=C(C)C)cc2OCC(=O)O)cc1	4.4%	i	.	15.8µM*	?
COc1cccc(-c2no[n+]([O-])c2C#N)c1	-4.5%	.	.	.	.
O=C(Nc1ccccc1)Oc1ccc[nH]c1=O	-4.3%	-4.7%	.	4.47µM*	-1.6%
COc1ccccc1-n1cnc2c(c1=O)c1nc3ccccc3nc1n2-c1ccc(C)cc1	4.5%	-4.6%	34.8%	10µM*	-0.9%
O=C(CCc1c[nH]c2ccccc12)NC(Cc1c[nH]c2ccccc12)C(=O)O (configuration not stated)	21.2µM*	.	.	31.6µM*	-7.6%
CC[C@H](CC[C@@H](C)[C@H]1CC[C@H]2[C@@H]3CC=C4C[C@@H](O)CC[C@]4(C)[C@H]3CC[C@]12C)C(C)C	4.6%	.	.	.	.

Source: PubChem BioAssay (National Center for Advancing Translational Sciences (NCATS))
